These results are taken from PubChem BioAssay (NCATS).

Values joined by “and” are separate entries in the source; they are usually repeats but may differ in a detail not shown here. Identical values can stand only once. Results filed as inconclusive are left out. Active and inactive are the calls of the source. Unless noted, the call rests on the fitted dose curve; in most records, active means well fitted curve in the direction sought with a large enough effect; inconclusive means small, poorly fitted or top-dose-only effect, or another doubt; inactive means no such curve, though single readings can be large; an effect the other way counts as inactive or inconclusive. Bounds are passed on as bounds.

Test [1] in a line: Cell Viability - BJ (AID 421; calls by dose curve;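 further: potency means the concentration at half of the fitted maximal effect; cells exposed to compound for 40 hours at 37 °C before readout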). The following applies: BJ fibroblast viability, qHTS. The essentials: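 Quantitative HTS: ATP depletion in BJ cells after 40 hr compound exposure in complete culture medium, detected with CellTiter-Glo; AC50 from standard Hill fits.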
(In general: qHTS replaces the single test concentration by a dilution series.)

Test [2] addresses Mitogen-activated protein kinase 10 (Mus musculus) (UniProt Q61831). The experiment in a line: JNK3 AlphaScreen Assay (AID 530; active means well fitted curve in either direction with a large enough effect, not every such curve was filed as active;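 further: kinase came from lysate of stimulated human HepG2 cells; on the % scale 0 is the no-effect control and ±100 the full control effect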). The following applies: JNK3 lysate, c-Jun phosphorylation; series mostly up to 11.4 µM. The essentials: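 Phosphorylation of biotinylated GST-cJun(1-79) at Ser73 is measured by AlphaScreen proximity luminescence. Enzyme is JNK3 in HepG2 lysates activated with interleukin-1beta and tumor necrosis factor alpha; ATP is 10 uM final.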
On the technique in general: In Alpha technology, singlet oxygen from a donor bead excites a nearby acceptor bead.

A short description of test [3]: Cell Viability - LYMP2-001 (AID 921).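 Further: 0% = DMSO only and full inhibition = tetraoctylammonium bromide control wells; nearly all actives have a fitted effect of over 70% in size.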 To be noted: LYMP2-001 lymphoblastoid cell viability; series mostly up to 92.2 µM. The essentials:
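Human lymphoblastoid cells (Coriell), 2500 per well, were preincubated 5 hr at 37 C, then exposed to compounds in complete medium for 24 hr at 37 C. Cellular ATP was read by CellTiter-Glo luminescence; AC50 from Hill fits of concentration-response data.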

Test [4] is described as follows: MultiTox-Fluor Cytotoxicity Assay - LYMP1-002 - Live Cells (AID 955).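 Further: cells exposed to compound for 16 hours; on the % scale 0 is the no-effect control and ±100 the full control effect.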 To be noted: LYMP1-002 lymphoblastoid live-cell protease fluorescence viability; series mostly up to 46.1 µM. The gist of the method:
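Cells were seeded at 2500 per well and incubated 5 hr. Compounds were then added for 16 hr at 37 C, followed by MultiTox-Fluor reagent for 60 min at room temperature and fluorescence reading of viable-cell protease signal.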

Test [5] is described as follows: Cell Viability - LYMP2-025 (AID 976).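 Further: plate controls were DMSO only for no effect and tetraoctylammonium bromide control for full effect.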 To be noted: LYMP2-025 lymphoblastoid cell viability; series mostly up to 92.2 µM. The gist of the method:
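Acute cytotoxicity is scored as a concentration-dependent fall in intracellular ATP, measured by luciferase luminescence, in human lymphoblastoid LYMP2-025 cells exposed to compound for 24 hours at 37 C. AC50 values come from standard Hill fits.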

Test [6] deals with Glucocorticoid receptor (Homo sapiens) (UniProt P04150). The experiment in a line: qHTS assay for small molecule agonists of glucocorticoid receptor signaling (AID 588532; active means well fitted curve in the direction sought with a large enough effect in the signal ratio, with a control signal flat; the % refers to the signal ratio;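 further: 100% = dexamethasone at 0.1 µM and 0% = DMSO only wells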). To be noted: HeLa MMTV-bla, beta-lactamase ratio, agonist, 18 h; stronger effect = higher value; percent of dexamethasone control, DMSO zero. The essentials:
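Stimulation of a glucocorticoid response element-driven beta-lactamase gene was measured in HeLa cells. Responses were scaled between DMSO basal and 0.1 uM dexamethasone, then fitted for half-maximal stimulation.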

Test [7] in a line: qHTS assay for small molecule antagonists of peroxisome proliferator-activated receptor delta signaling (AID 588535).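 Further: cells co-treated with a PPAR-delta agonist as stimulator during compound exposure.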 To be noted: HEK293T PPARd-UAS-bla, beta-lactamase FRET ratio, 18 h; 460 nm channel. The gist of the method: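 Inhibition of PPAR-delta response element-driven beta-lactamase expression is measured in HEK293T cells exposed to a compound titration series for 18 hrs at 37 C. Half-maximal inhibition comes from Hill equation fitting.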

In test [8] the target is Voltage-gated inwardly rectifying potassium channel KCNH2 (Homo sapiens) (UniProt Q12809). The experiment in a line: qHTS Assay for Small Molecule Inhibitors of the Human hERG Channel Activity (AID 588834).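 Further: top concentration of the series differs between compounds; on the % scale 0 is the no-effect control and ±100 the full control effect; lower thallium flux fluorescence means stronger hERG block; nearly all actives have a fitted effect of over 50% in size.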 To be noted: U2OS BacMam hERG, FluxOR thallium flux fluorescence; series mostly up to 92.2 µM. The essentials:
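In hERG-transduced U2OS cells, dye-loaded for 1 hr at room temperature in dark, test compounds incubated 10 min at 37 °C before thallium stimulation. AC50 values derived by Hill modelling of concentration-response.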

Test [9] can be described thus: Cell Viability - SK-N-SH (AID 435; calls by dose curve;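 further: potency means the concentration at half of the fitted maximal effect; compound exposure lasted 40 h at 37 °C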). The following applies: SK-N-SH neuroblastoma cell viability qHTS. The essentials:
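SK-N-SH human neuroblastoma cells (1500/well) were exposed to compounds in complete medium for 40 h at 37 °C, and intracellular ATP was then measured by CellTiter-Glo luminescence. AC50 was taken from Hill fits, normalized to DMSO and 100 uM tamoxifen.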

Test [10] can be described thus: Cell Viability - LYMP1-003 - Assay at 40 hr (AID 964). Further: on the % scale 0 is the no-effect control and ±100 the full control effect; nearly all actives have a fitted effect of over 60% in size. To be noted: LYMP1-003 lymphoblastoid viability; series mostly up to 92.2 µM. The essentials:
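Luminescent ATP signal (CellTiter-Glo) served as the viability read-out after 40 hr compound treatment of human lymphoblastoid LYMP1-003 cells at 37 C. Decreases in ATP were fitted with the Hill equation to give AC50.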

Test [11] is described as follows: Cell Viability - LYMP2-019 (AID 973).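 Further: 0% = DMSO alone and full effect = 92 µM tetraoctylammonium bromide; nearly all actives have a fitted effect of over 55% in size.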 To be noted: LYMP2-019 lymphoblastoid cell line viability; series mostly up to 92.2 µM. The essentials:
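Cytotoxicity is scored as a concentration-dependent drop in cellular ATP after cells (2500/well) receive compound for 24 hr at 37 C. Tetraoctylammonium bromide serves as positive control.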

Test [12] can be described thus: Cell Viability - LYMP2-023 (AID 975).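 Further: cellular ATP measured by luciferase luminescence as viability proxy; plate controls were DMSO only for no effect and 92 µM tetraoctylammonium bromide control for full effect; nearly all actives have a fitted effect of over 55% in size.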 The following applies: LYMP2-023 lymphoblastoid cell viability; series mostly up to 92.2 µM. The gist of the method: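 Steps: seed 2500 human lymphoblastoid cells per well, incubate 5 hr at 37 C, add compound for 24 hr at 37 C, add CellTiter-Glo, hold 30 min at room temperature, read luminescence. AC50 derived by Hill modelling.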

Test [13] is described as follows: Cell Viability - LYMP2-018 (AID 985).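 Further: compound exposure lasted 24 hr at 37 °C; plate controls were DMSO only for no effect and tetraoctylammonium bromide at 92 µM for full effect; nearly all actives have a fitted effect of over 50% in size.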 To be noted: LYMP2-018 lymphoblastoid cells, viability (qHTS); series mostly up to 92.2 µM. The essentials:
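Seed 2500 lymphoblastoid cells per well, incubate 5 hr at 37 C, add compound and incubate 24 hr at 37 C, add CellTiter-Glo, wait 30 min at room temperature, then read luminescence.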

Test [14] concerns the target Peroxisome proliferator-activated receptor gamma (Homo sapiens) (UniProt P37231). Briefly: qHTS assay for small molecule antagonists of peroxisome proliferator-activated receptor gamma signaling (AID 588537; active means well fitted inhibition curve with a large enough effect in the signal ratio, with a control signal flat, not every such curve was filed as active; the % refers to the signal ratio;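 further: reporter cells co-stimulated with 50 nM rosiglitazone agonist during compound treatment; % of control where 0% means no effect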). The following applies: HEK293 PPARg-UAS-bla, beta-lactamase ratio, antagonist mode; series mostly up to 76.8 µM. The essentials: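 Compounds are tested as concentration series for inhibition of rosiglitazone-driven (50 nM) reporter expression in GeneBLAzer PPAR-gamma-UAS-bla HEK293 cells. After 16 h at 37 C, CCF4 substrate is added for 2 h at room temperature and blue/green fluorescence is measured.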

Test [15] concerns the target Thyroid hormone receptor beta (Homo sapiens) (UniProt P10828). The experiment in a line: qHTS assay for small molecule antagonists of thyroid hormone receptor beta signaling (AID 588547; active means well fitted inhibition curve with a large enough effect in the signal ratio, with a control signal flat, not every such curve was filed as active; the % refers to the signal ratio;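 further: cells stimulated with 0.4 nM T3 agonist during compound exposure; on the % scale 0 is the no-effect control and ±100 the full control effect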). The following applies: TR-UAS-bla HEK293, beta-lactamase ratio, antagonist mode, 18 h. The gist of the method: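 TR-UAS-bla GripTite HEK293 cells in 2% charcoal/dextran FBS medium were preincubated 4 h at 37 C, given compound (0.59 nM to 92 uM) plus 0.4 nM T3 (final) for 18 h, then CCF4 for 2 h at RT; Hill fit gave IC50.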

Test [16] in a line: Cell Viability - LYMP2-022 (AID 987).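 Further: 0% = DMSO alone and full effect = tetraoctylammonium bromide at 92 µM; nearly all actives have a fitted effect of over 55% in size.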 To be noted: LYMP2-022 lymphoblastoid cell viability; series mostly up to 92.2 µM. The essentials: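 Cells were seeded at 2500 per well, rested 5 hr at 37 C, and treated with titrated compounds for 24 hr at 37 C. Cellular ATP was then quantified by luciferase luminescence, and AC50 values were derived from Hill-modelled concentration-response curves.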

For test [17], the target named is Glucocorticoid receptor (Homo sapiens) (UniProt P04150). The experiment in a line: qHTS assay for small molecule antagonists of glucocorticoid receptor signaling (AID 588533; active means well fitted inhibition curve with a large enough effect in the signal ratio, with a control signal flat, not every such curve was filed as active; the % refers to the signal ratio;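 further: cells stimulated with 2 nM dexamethasone as agonist; on the % scale 0 is the no-effect control and ±100 the full control effect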). The following applies: HeLa MMTV-bla, GRE beta-lactamase ratio, antagonist mode, 18 h; series mostly up to 76.8 µM. The essentials: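 Antagonist-mode qHTS: compound titrations added to GRE-bla HeLa cells, then dexamethasone 2 nM final; 18 h, 37 C. CCF4 FRET fluorescence normalized to dexamethasone and DMSO; IC50 from Hill fit.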

The nature of test [18]: MultiTox-Fluor Cytotoxicity Assay - LYMP1-001 - Live Cells (AID 947).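 Further: 0% = DMSO only and full inhibition = tetraoctylammonium bromide control.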 The following applies: LYMP1-001 lymphoblastoid cells, live-cell protease fluorescence viability; series mostly up to 92.2 µM.
Test [19] can be described thus: Cell Viability - LYMP2-007 (AID 979).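 Further: cells exposed to compound for 24 h before reading; 0% = DMSO only and the negative end = 92 µM tetraoctylammonium bromide; nearly all actives have a fitted effect of over 60% in size.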 The following applies: LYMP2-007 lymphoblastoid cell viability; series mostly up to 92.2 µM. The gist of the method: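 Cells are seeded at 2500 per well and rested 5 hr. Compounds are then added over a concentration series for 24 hr at 37 C. CellTiter-Glo is added for 30 min at room temperature before luminescence reading.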

Test [20] concerns the target Bile acid receptor (Homo sapiens) (UniProt Q96RI1). The experiment in a line: qHTS assay for small molecule antagonists of farnesoid X receptor signaling (AID 588526; calls by dose curve; further: on the % scale 0 is the no-effect control and ±100 the full control effect). To be noted: HEK293T FXR-UAS-bla, beta-lactamase ratio, antagonist mode; series mostly up to 76.7 µM. The gist of the method:
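Concentration-response titrations were fitted to the Hill equation for half-maximal inhibition and maximal response, with data normalised to 50 uM chenodeoxycholic acid and DMSO control wells. Cells: FXR-UAS-bla HEK293T, dialyzed FBS.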

Peroxisome proliferator-activated receptor gamma (Homo sapiens), sequence (P37231 whole entry, looked up): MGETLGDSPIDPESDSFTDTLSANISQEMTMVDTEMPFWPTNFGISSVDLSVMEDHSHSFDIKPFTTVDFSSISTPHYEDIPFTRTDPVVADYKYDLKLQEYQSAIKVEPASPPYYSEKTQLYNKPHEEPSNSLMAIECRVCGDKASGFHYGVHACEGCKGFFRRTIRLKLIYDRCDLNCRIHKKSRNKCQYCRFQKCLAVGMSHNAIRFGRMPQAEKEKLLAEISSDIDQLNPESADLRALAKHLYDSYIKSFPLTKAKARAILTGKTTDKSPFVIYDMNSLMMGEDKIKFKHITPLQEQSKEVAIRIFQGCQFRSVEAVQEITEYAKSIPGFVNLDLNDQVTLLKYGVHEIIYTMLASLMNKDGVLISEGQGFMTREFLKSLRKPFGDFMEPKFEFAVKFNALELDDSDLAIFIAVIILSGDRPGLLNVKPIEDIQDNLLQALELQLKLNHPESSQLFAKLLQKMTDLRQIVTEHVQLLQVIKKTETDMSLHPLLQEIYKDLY
Thyroid hormone receptor beta (Homo sapiens), sequence (P10828 whole entry, looked up): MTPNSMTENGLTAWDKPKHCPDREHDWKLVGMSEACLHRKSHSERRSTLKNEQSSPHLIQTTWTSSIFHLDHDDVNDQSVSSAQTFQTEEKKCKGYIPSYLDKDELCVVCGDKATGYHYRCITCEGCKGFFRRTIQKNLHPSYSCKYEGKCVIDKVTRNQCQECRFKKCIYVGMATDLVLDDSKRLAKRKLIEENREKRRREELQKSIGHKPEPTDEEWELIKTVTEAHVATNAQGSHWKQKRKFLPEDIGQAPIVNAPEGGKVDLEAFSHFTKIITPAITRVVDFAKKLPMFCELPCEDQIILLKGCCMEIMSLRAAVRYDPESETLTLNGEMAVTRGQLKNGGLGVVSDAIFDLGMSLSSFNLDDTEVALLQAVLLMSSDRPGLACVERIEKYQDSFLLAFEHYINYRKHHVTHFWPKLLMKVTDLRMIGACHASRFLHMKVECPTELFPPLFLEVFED
Glucocorticoid receptor (Homo sapiens), sequence (P04150 whole entry, looked up): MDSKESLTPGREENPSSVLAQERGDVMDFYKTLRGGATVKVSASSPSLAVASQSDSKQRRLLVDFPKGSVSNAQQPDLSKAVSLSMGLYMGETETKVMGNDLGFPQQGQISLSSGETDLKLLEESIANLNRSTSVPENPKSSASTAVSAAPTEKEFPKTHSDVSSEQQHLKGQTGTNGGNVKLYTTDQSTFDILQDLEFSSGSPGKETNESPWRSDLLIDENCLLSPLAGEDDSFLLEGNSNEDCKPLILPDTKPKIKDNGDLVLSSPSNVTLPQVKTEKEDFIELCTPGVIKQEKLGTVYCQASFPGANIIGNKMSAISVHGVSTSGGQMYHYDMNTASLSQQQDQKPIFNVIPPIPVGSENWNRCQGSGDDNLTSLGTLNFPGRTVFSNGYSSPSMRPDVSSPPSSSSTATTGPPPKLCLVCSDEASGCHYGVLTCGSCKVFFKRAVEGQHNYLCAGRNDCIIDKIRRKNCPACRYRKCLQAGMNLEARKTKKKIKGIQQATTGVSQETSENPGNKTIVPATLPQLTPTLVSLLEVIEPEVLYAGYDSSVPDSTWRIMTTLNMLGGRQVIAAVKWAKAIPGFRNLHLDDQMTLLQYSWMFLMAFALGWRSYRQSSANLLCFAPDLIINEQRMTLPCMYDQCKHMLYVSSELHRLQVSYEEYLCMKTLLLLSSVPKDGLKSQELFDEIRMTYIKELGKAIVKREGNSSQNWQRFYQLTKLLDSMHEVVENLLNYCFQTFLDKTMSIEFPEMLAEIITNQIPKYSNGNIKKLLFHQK
Bile acid receptor (Homo sapiens), sequence (Q96RI1 whole entry, looked up): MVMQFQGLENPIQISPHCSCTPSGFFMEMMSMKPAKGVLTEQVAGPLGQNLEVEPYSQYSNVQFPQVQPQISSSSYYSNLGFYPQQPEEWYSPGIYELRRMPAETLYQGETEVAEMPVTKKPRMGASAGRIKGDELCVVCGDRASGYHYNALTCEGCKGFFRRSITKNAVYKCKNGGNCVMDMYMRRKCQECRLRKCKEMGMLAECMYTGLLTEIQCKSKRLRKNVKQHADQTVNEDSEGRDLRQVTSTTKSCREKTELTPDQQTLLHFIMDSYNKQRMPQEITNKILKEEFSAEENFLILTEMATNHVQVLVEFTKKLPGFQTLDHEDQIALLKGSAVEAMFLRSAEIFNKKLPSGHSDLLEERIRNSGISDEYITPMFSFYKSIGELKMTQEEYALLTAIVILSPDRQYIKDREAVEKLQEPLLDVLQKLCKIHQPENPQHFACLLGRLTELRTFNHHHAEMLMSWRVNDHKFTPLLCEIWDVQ
Voltage-gated inwardly rectifying potassium channel KCNH2 (Homo sapiens), sequence (Q12809 whole entry, looked up): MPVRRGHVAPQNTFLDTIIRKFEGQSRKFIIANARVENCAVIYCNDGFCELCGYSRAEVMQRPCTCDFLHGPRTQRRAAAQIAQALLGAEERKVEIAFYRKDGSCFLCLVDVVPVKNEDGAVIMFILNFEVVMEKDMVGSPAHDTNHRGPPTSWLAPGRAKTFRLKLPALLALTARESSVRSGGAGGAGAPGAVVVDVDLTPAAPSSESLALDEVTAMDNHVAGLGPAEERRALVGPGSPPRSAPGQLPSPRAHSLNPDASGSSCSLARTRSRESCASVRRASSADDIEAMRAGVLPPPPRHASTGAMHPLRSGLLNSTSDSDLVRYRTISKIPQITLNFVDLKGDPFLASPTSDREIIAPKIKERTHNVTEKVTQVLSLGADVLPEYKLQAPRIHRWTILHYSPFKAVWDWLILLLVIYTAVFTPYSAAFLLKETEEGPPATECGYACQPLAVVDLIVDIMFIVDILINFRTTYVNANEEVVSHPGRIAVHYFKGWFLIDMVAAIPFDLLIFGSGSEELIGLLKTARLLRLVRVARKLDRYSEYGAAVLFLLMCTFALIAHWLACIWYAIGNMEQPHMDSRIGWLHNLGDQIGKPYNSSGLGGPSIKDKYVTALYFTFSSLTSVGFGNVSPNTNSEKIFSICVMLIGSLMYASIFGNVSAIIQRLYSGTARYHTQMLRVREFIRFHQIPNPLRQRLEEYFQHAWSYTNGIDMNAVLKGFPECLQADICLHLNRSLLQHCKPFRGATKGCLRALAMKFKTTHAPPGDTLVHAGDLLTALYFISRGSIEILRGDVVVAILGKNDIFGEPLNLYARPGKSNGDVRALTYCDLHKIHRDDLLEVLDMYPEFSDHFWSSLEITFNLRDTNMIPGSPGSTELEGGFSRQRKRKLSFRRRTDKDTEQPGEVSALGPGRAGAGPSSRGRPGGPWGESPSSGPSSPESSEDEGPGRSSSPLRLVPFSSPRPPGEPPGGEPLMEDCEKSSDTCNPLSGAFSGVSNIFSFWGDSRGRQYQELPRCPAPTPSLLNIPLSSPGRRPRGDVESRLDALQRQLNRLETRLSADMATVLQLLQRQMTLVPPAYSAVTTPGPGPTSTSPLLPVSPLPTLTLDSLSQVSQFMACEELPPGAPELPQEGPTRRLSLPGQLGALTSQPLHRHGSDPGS

`O=[N+]([O-])c1cc(Cl)c(Cl)c(Cl)c1Cl`: the Potency in test [1] was > 92 µM (inactive). Moreover, the Potency entry in test [2], in [3], in test [5] and in test [8] was “inactive” in each case. Further, in test [4], the result was inactive. The activation in test [6] was 0.473% (inactive). Further, the max response in test [7] worked out at 8.11%.

As to `CCCC(=O)OC(=O)CCC`, the Potency in test [9] is > 92 µM (inactive). Further, the Potency result in [2], in test [3], in [10], in [11], in test [12] and in test [5] was “inactive” throughout. For the same compound, the Potency entry in [13] and in test [14] was “inactive” in each case. In addition, the max response in test [7] was 16.1% and 21.1%. In test [15], the activity change % (negative = inhibition) was 18.6% (inactive) and 0.261% (inactive).

For the compound `C1CCCNCC1`, the Potency entry in test [10], in test [5], in [13], in [16] and in test [17] was “inactive” in each case. The activation in [6] is 8.29% (inactive). The max response in test [7] was -36.7%. Further, the activity change % (negative = inhibition) in test [15] is -19.9% (inactive).

On to `COc1cc(-c2ccc(N=C=O)c(OC)c2)ccc1N=C=O`, for which the Potency in test [9] was > 92 µM (inactive). In addition, the Potency entry in [2], in test [18], in test [10], in [12], in test [5] and in [13] was “inactive” in each case. Also, the compound was classed as inactive in [4].

As for `CC(=O)Nc1cccc(C)c1`, the Potency entry in test [2], in [3], in test [18], in test [11], in [19] and in [13] was “inactive” throughout. Further, the Potency entry in [16], in test [17] and in test [14] was “inactive” each time. The call in [4] was inactive. The max response in test [7] is -12.4%.

Consider `Cc1cccnc1`, for which the Potency result in [2], in [18], in test [10], in test [11], in test [12] and in test [19] was “inactive” throughout. The Potency result in test [13] and in test [16] was “inactive” in each case. In addition, the activity change % (negative = inhibition) in test [15] is 13.1% (inactive).

Turning to `Nc1ccc(-c2ccc(N)c(O)c2)cc1O`, the Potency in test [1] and in test [9] was > 92 µM (inactive) in each case. Also, the Potency result in test [2] and in [12] was “inactive” each time. The compound was called inactive in [4]. For the same compound, the activation in test [6] is 0.0418% (inactive).

In the case of `CC(=O)CC(=O)Nc1ccccc1`, the Potency in [1] and in test [9] was > 92 µM (inactive) each time. The Potency entry in [2], in [10], in [12], in test [19], in test [20] and in [17] was “inactive” in each case. The Potency entry in test [14] is “inactive”. In addition, the compound was classed as inactive in [4]. In addition, the activation in [6] was -8.89% (inactive). Further, the max response in test [7] was determined as 18.5%. For the same compound, the activity change % (negative = inhibition) in test [15] is 8.7% (inactive) and 11% (inactive).

Take `Oc1cc(Cl)cc(Cl)c1Cl`: the Potency in test [1] is > 92 µM (inactive). Also, the Potency result in [2], in test [18], in test [10], in [11], in test [16] and in [8] was “inactive” in each case.
